Where a name gives a salt, the structure may show the parent alone.
System: MDA-MB-468
Test: phospho-S6 immunofluorescence (DAPI-normalised), per-plate z-score; higher = higher phospho-S6 signal (less pathway suppression)
Settings: 24 h
Procedure: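 GPCR-targeted compound library (MedChemExpress HY-L006) tested on MDA-MB-468 PTEN-null TNBC cells in 384-well plates at 0.1, 1 or 10 uM, combined with vehicle, GDC0941 450 nM or lapatinib 1 uM, for 24 h. Phospho-S6 (S240/244) immunofluorescence normalised to DAPI and expressed as a per-plate z-score; values are the mean of biological triplicates.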

SMILES	phospho-S6 immunofluorescence (z-score) (co-treatment: GDC0941 450 nM)	phospho-S6 immunofluorescence (z-score) (co-treatment: lapatinib 1 uM)	phospho-S6 immunofluorescence (z-score) (co-treatment: vehicle)
CCN(CC)CCNC(=O)c1cc(Cl)c(N)cc1OC [Metoclopramide] (compound 10 µM)	-0.3	0.63	-0.11
O=c1ccc2ccc(OCCCCN3CCN(c4cccc5sccc45)CC3)cc2[nH]1 [Brexpiprazole] (compound 10 µM)	-5.22	-6.92	-4.57
OC[C@H]1O[C@@H](n2cnc3c(N[C@H]4CCC[C@@H]4O)ncnc32)[C@H](O)[C@@H]1O (compound 10 µM)	0.54	0.82	0.2
CCCNS(=O)(=O)Nc1ncnc(OCCOc2ncc(Br)cn2)c1-c1ccc(Br)cc1 [Macitentan] (compound 10 µM)	0.32	0.71	-0.16
Cc1ccc(C(=O)Nc2ccc(S(=O)(=O)O)c3cc(S(=O)(=O)O)cc(S(=O)(=O)O)c23)cc1NC(=O)c1cccc(NC(=O)Nc2cccc(C(=O)Nc3cc(C(=O)Nc4ccc(S(=O)(=O)O)c5cc(S(=O)(=O)O)cc(S(=O)(=O)O)c45)ccc3C)c2)c1 [Suramin (sodium salt)] (compound 10 µM)	0.54	1.39	-0.09
Nc1nc(N)nc(-c2cc(Cl)ccc2Cl)n1 [Irsogladine] (compound 10 µM)	-0.7	0.22	-1.11
COCc1nnc(N2CC(Oc3ccc(F)cc3Cl)C2)n1-c1ccc(OC)nc1 (compound 10 µM)	-0.38	-0.91	-0.61
CCN(CCCCOC(=O)c1ccc(OC)c(OC)c1)C(C)Cc1ccc(OC)cc1 (stereo not given) [Mebeverine (hydrochloride)] (compound 10 µM)	0.43	0.05	-0.85
CC1(C)O[C@@H]2C[C@H]3[C@@H]4CCC5=CC(=O)C=C[C@]5(C)[C@@]4(F)[C@@H](O)C[C@]3(C)[C@]2(C(=O)CO)O1 [Triamcinolone (acetonide)] (compound 10 µM)	-1.69	1.39	-1.2
CCC(=O)OCC(=O)[C@@]1(OC(=O)CC)[C@@H](C)C[C@H]2[C@@H]3CCC4=CC(=O)C=C[C@]4(C)[C@@]3(Cl)[C@@H](O)C[C@@]21C [Beclometasone dipropionate] (compound 10 µM)	0.45	0.54	0.15
CCN(CC)CC#CCOC(=O)C(O)(c1ccccc1)C1CCCCC1 (stereo not given) [Oxybutynin (chloride)] (compound 10 µM)	1.35	0.51	0.53
C[C@H](N)[C@H](O)c1cccc(O)c1 [Metaraminol (tartrate)] (compound 10 µM)	0.64	0.89	0.73
Oc1cc2c(cc1O)C(c1ccccc1)CNCC2 (stereo not given) (compound 10 µM)	0.77	0.35	1.06
O=C(c1ccc(F)cc1)C1CCN(CCn2c(=O)[nH]c3ccccc3c2=O)CC1 [Ketanserin (tartrate)] (compound 10 µM)	0.46	-0.54	0.68
Cc1[nH]cnc1CN1CCc2c(c3ccccc3n2C)C1=O [Alosetron (Hydrochloride)] (compound 10 µM)	0.22	-0.22	1.01
CN(C)CC1CCOC1(c1ccccc1)c1ccccc1 (stereo not given) [AVex-73 hydrochloride] (compound 10 µM)	-0.82	-1.17	0.2
CCN(CC)CCCC(C)Nc1nc(C)cc(Nc2ccc3nc(C)cc(N)c3c2)n1 (stereo not given) (compound 10 µM)	0.95	1.82	0.49
COc1cc2c(cc1OC)CN(C(=O)[C@@H](NCc1ccncc1)C(C)(C)C)CC2 (compound 10 µM)	0.85	0.87	-0.05
C=CCc1ccccc1OCC(O)CNC(C)C (stereo not given) [Alprenolol (hydrochloride)] (compound 10 µM)	0.45	-0.09	1.12
CCCCC[C@H](O)/C=C/[C@@H]1[C@@H](C/C=C\CCCC(=O)O)[C@@H](O)C[C@H]1O [Dinoprost (tromethamine salt)] (compound 10 µM)	-0.07	-0.14	0.98
C[C@H]1CN(C[C@H](Cc2ccccc2)C(=O)NCC(=O)O)CC[C@@]1(C)c1cccc(O)c1 [Alvimopan (dihydrate)] (compound 10 µM)	-0.22	0.49	-0.86
CC(C[N+](C)(C)C)OC(N)=O (stereo not given) [Bethanechol (chloride)] (compound 10 µM)	0.67	0.01	0.6
NC(=O)c1ccc[n+]([O-])c1 [Nicotinamide N-oxide] (compound 10 µM)	0.09	0.22	-0.26
O=c1[nH]c2ccccc2n1CCN1CCN(c2cccc(C(F)(F)F)c2)CC1 [Flibanserin] (compound 10 µM)	-0.19	-0.04	0.48
CCCC(=O)Nc1ccc(OCC(O)CNC(C)C)c(C(C)=O)c1 (stereo not given) [Acebutolol (hydrochloride)] (compound 10 µM)	1.02	0.15	-0.08

From the supplement of paper PMC7411640
